The campaign covered roughly 310,000 compounds. About 3,600 (1.2%) were called active.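 The calls were made as follows: active = ratio plate-corrected score three or more library SD toward inhibition, starting fluorescence score within five deviations; inactive = the rest.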 For the sample, actives were picked, then their nearest neighbours and some compounds at random.

Chain of Anoctamin-1 (Mus musculus) (Q8BHY3 whole entry, looked up): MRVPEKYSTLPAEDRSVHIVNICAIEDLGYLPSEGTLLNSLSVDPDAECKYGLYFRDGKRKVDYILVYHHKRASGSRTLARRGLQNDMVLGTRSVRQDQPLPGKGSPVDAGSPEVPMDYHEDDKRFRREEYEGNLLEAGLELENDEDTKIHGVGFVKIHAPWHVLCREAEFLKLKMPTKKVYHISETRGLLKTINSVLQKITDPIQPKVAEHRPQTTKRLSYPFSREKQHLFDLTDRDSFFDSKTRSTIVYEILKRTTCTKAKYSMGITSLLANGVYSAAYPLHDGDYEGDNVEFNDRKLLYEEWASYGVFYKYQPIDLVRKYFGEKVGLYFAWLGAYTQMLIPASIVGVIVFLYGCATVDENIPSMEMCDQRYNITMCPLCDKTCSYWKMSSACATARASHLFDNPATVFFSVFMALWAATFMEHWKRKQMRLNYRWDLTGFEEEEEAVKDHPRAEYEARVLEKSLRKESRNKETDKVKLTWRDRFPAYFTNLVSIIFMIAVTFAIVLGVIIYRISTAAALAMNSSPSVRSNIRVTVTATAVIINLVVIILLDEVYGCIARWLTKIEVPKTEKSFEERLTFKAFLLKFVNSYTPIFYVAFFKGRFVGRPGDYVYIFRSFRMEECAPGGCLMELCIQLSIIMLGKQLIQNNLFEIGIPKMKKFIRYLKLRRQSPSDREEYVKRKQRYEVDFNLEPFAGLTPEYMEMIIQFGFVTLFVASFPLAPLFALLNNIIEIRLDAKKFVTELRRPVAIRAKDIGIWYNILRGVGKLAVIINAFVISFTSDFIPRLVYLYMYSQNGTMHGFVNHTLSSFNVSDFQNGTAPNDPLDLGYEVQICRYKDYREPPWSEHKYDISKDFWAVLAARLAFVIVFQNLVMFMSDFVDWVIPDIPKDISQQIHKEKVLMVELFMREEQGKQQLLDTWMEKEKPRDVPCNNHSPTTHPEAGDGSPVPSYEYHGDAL

The experiment addresses Anoctamin-1 (Mus musculus) (UniProt Q8BHY3). Briefly: TMEM16A chloride channel inhibitors, primary screen, cell-based, HTS (AID 588511).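 As to normalized B-score (activity score, 25-100; higher = stronger inhibition): score derived from kinetic fluorescence span divided by baseline fluorescence per well.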 As to conditions: HEK293 TMEM16A/YFP iodide influx fluorescence, ionomycin; at 10 µM.
Take `O=C(CSC(=S)N1CCCCC1)c1c(F)cccc1F`: the normalized B-score (activity score, 25-100; higher = stronger inhibition) result is “inactive”.
As to `O=S(=O)(N1CCCCC1)N1CCNCC1`, the normalized B-score (activity score, 25-100; higher = stronger inhibition) entry is “inactive”.
As for `O=[N+]([O-])c1cc(Cl)cc(/C=N/NC(=S)Nc2cc(S(=O)(=O)N3CCOCC3)ccc2Cl)c1O`, the figure is 100 (active); as for `O=S(=O)(ON(c1ccccc1)S(=O)(=O)c1ccccc1)c1ccccc1`, “inactive”; as for `C#CCOCCOCCOCCNc1nc(N2CCN(C(=O)CCCCCCCCCCNC(=O)[C@H]([C@@H](C)CC)n3cc(CCCCN=C(N)N)nn3)CC2)nc(N2CCN(C(=O)CCCCCCCCCCNC(=O)[C@H](CO)n3cc(CCCSC)nn3)CC2)n1`, “inactive”.
Under `CCCCOc1ccc(-c2ncc(C(=O)OCC)c(N)n2)cc1` stands “inactive”; under `Fc1ccc(-c2nnc(CSc3nnc(-c4ccc5c(c4)OCO5)o3)o2)cc1`, “inactive”; under `Cc1noc(C)c1COC(=O)COc1ccc(-c2ccccc2)cc1`, “inactive”.
As to `Cc1ccc(C)c(N2CCN(C(=O)CCc3nc4ccccc4[nH]3)CC2)c1`, the normalized B-score (activity score, 25-100; higher = stronger inhibition) entry is “inactive”.
As for `COCc1c(C(=O)OCc2c(C)noc2C)oc2ccccc12`, the entry is “inactive”.
On to `Cc1cccc(-n2c(=O)c3c(C)c(C)sc3n(CC(N)=O)c2=O)c1`, for which the normalized B-score (activity score, 25-100; higher = stronger inhibition) result was “inactive”.
For the compound `COc1ccc(CCNC(=O)C(=O)NCC2OCCN2S(=O)(=O)c2ccc(F)cc2)cc1OC` (stereo unspecified), the normalized B-score (activity score, 25-100; higher = stronger inhibition) result is “inactive”.
Under `O=C(Nc1nc2ccccc2s1)c1ccc2c(c1)OCO2` stands “inactive”; under `Cc1nc2ccccc2cc1OCc1ccc(F)cc1`, 25 (active).
For the compound `COc1ccc(-c2nc(CCNC(=O)c3ccc(Br)o3)cs2)cc1`, the normalized B-score (activity score, 25-100; higher = stronger inhibition) is 100 (active).
Under `Cc1cc([N+](=O)[O-])ccc1NC1CCCC1` stands “inactive”; under `CCOC(=O)C1CCN(c2ncnc3c2c(-c2ccccc2)cn3-c2ccc(C)cc2)CC1`, “inactive”; under `O=C(NCc1cccnc1)c1ccccc1NC(=O)c1c(F)cccc1F`, “inactive”.
As for `CC(C)C[C@H](NC(=O)C1CC(=O)N(c2ccc3c(c2)OCCO3)C1)C(=O)NC1CCCC1` (stereo partly specified), the entry is “inactive”; as for `COc1ccc(-c2nnc(NC(=O)CS(=O)(=O)c3ccc(Cl)cc3)o2)c(OC)c1`, “inactive”; as for `CCN(CC)S(=O)(=O)c1ccc(N(C)Cc2ccc(C(F)(F)F)cc2)nc1`, 100 (active).
As for `Cc1ccc(O)c(/C=N/NC(=O)COc2ccc3c(C)cc(=O)oc3c2)c1`, the entry is “inactive”.
With `CC(Oc1ccc(Cl)cc1)c1ccnn1S(C)(=O)=O` (stereo unspecified), the normalized B-score (activity score, 25-100; higher = stronger inhibition) entry was “inactive”.
For `CCCNC(=O)c1onc(CSc2ccc(F)cc2)c1C(=O)NC(C)C`, the normalized B-score (activity score, 25-100; higher = stronger inhibition) entry is “inactive”.
Turning to `COc1ccc(C(=O)NC(=S)NNC(=O)c2c(-c3ccccc3)noc2C)cc1`, the normalized B-score (activity score, 25-100; higher = stronger inhibition) is 100 (active).
For `O=C(NC1CCC(O)CC1)c1ccccc1OCc1ccc(F)cc1` (stereo unspecified), the normalized B-score (activity score, 25-100; higher = stronger inhibition) entry was “inactive”.
Regarding `Cc1snc(SCc2c(F)cccc2Cl)c1C#N`, the normalized B-score (activity score, 25-100; higher = stronger inhibition) result was “inactive”.
For `c1ccc(Cc2cc[n+](Cc3ccccc3)cc2)cc1`, the normalized B-score (activity score, 25-100; higher = stronger inhibition) entry was “inactive”.
As for `CC(C)NC(=O)/C(C#N)=C\c1ccc(N(C)C)c(Br)c1`, the entry is “inactive”.
Under `CS(=O)(=O)N(CC(=O)N1CCN(c2cccc(Cl)c2)CC1)c1ccccc1` stands “inactive”; under `CCOC(=O)C1CCN(S(=O)(=O)c2c(C)noc2C)CC1`, “inactive”; under `Cn1c2c(c(=O)n(C)c1=O)C(c1cccc([N+](=O)[O-])c1)Nc1ccccc1O2` (stereo unspecified), “inactive”.
Under `O=C(Nc1cccc(S(=O)(=O)Nc2ccc(Cl)cc2)c1)c1ccc2c(c1)OCCO2` stands 25 (active).
In the case of `Cc1ccnc(NC(=O)C2CCN(S(=O)(=O)c3c(C)c(C)cc(C)c3C)CC2)c1`, the normalized B-score (activity score, 25-100; higher = stronger inhibition) result was “inactive”.
Consider `O=C(CCc1ccccc1)Nc1ncc([N+](=O)[O-])s1`, for which the normalized B-score (activity score, 25-100; higher = stronger inhibition) result is “inactive”.
Under `CCCCCCOc1ccc(OC(=O)c2cccnc2)cc1` stands “inactive”; under `Cc1cn(C2OC[C@@H](O)[C@@H]2CO)c(=O)[nH]c1=O` (stereo partly specified), “inactive”; under `CC1Cc2ccccc2N1S(=O)(=O)c1c(N)n(C)c(=O)n(C)c1=O` (stereo unspecified), “inactive”.
Under `CCCCCCCCCCOC(=O)Cn1c(COc2ccc(C)cc2)[n+](C)c2ccccc21` stands 25 (active); under `COc1ccc(CCN2CC(C(=O)NCCN3CCNC3=O)CCC2=O)cc1` (stereo unspecified), “inactive”; under `CCc1c(C)nc(SCC(=O)NC2CCCC2)[nH]c1=O`, “inactive”.
For `CC1CCCCC1NC(=O)c1cc(=O)[nH]c2ccccc12` (stereo unspecified), the normalized B-score (activity score, 25-100; higher = stronger inhibition) entry is “inactive”.
Regarding `CSc1nsc(NC(=O)Nc2ccccc2)n1`, the normalized B-score (activity score, 25-100; higher = stronger inhibition) was 100 (active).
As for `O=C(OC1CCOC1=O)c1cccc(S(=O)(=O)Nc2ccc(F)cc2)c1` (stereo unspecified), the entry is “inactive”; as for `c1ccc2c(c1)C(=NC1CCCCC1)NC2=NC1CCCCC1`, “inactive”.
Under `Cc1cccnc1NC(=O)Cn1c(=O)oc2ccccc21` stands “inactive”; under `COc1cc(NC(=O)C2=CC(c3ccc(C)cc3)=NS(=O)(=O)N2C)cc(OC)c1OC`, “inactive”; under `O=C(O)c1ccc(NC(=O)C2CCCCC2)cc1`, 100 (active).
As for `CCCOc1ccc(C2=CSC3=NCCN23)cc1Cl`, the entry is “inactive”; as for `COc1ccc(SC[C@H](Cc2ccccc2)N2CCN(CCc3ccccc3)CCC2=O)cc1`, “inactive”; as for `Cc1cc(=O)oc2c3c(cc(OCC(=O)N[C@H](C(=O)O)c4ccccc4)c12)OC(C)(C)CC3`, “inactive”.
`CCCCn1c(SCC(=O)N2CCC(C(=O)OCC)CC2)nc2cc(S(N)(=O)=O)ccc21`: the normalized B-score (activity score, 25-100; higher = stronger inhibition) entry is “inactive”.
As for `CCOC(=O)N1CC=C2C(C#N)=C(N)C(C#N)(C#N)[C@H](c3cccs3)[C@H]2C1`, the figure is 25 (active); as for `CCN(CC)CCCNC(=O)CCn1nc(-c2ccc(Cl)cc2)ccc1=O`, “inactive”; as for `COc1ccc(C(=O)NNC(=S)NC(=O)c2ccccc2)cc1`, “inactive”.
As for `Cc1cc(/C=C2\SC(=O)N(C)C2=O)c(C)n1-c1cccc(C(=O)O)c1`, the entry is “inactive”; as for `CCc1ccc(-c2nc(SCC(=O)NC3CCCC3)n[nH]2)cc1`, 25 (active); as for `O=C(CSc1nnc2c(n1)[nH]c1ccccc12)NC1CCCCC1`, “inactive”.
Under `Cc1ccc(CNC(=O)c2ccc(CS(=O)Cc3cccc(Cl)c3)o2)cc1` (stereo unspecified) stands “inactive”.
`Cc1ccc(NC(=O)CSc2nn3c(=O)c(C)nnc3s2)cc1Cl`: the normalized B-score (activity score, 25-100; higher = stronger inhibition) result was “inactive”.
Regarding `CCNC(=O)NNC(=O)C1CC(c2cccs2)=NO1` (stereo unspecified), the normalized B-score (activity score, 25-100; higher = stronger inhibition) result was “inactive”.
As for `S=C(Nc1ccc(Br)cc1)NC1CCN(Cc2ccccc2)CC1`, the figure is 25 (active).
Under `Cc1c(NS(=O)(=O)c2ccc(NC3CCCC3)c([N+](=O)[O-])c2)c(=O)n(-c2ccccc2)n1C` stands “inactive”.
Consider `Cc1c(C)c2c(OCC(=O)NCCCO)cc3c(c2oc1=O)CCC(C)(C)O3`, for which the normalized B-score (activity score, 25-100; higher = stronger inhibition) result was “inactive”.
As for `O=C(CCNC(=O)c1ccc(Br)cc1)NCCCc1ccccc1`, the entry is “inactive”; as for `O=C(Nc1ccc(S(=O)(=O)N2CCCCC2)cc1)C1CC(=O)N(c2ccc(F)cc2)C1` (stereo unspecified), “inactive”.

The values are drawn from PubChem BioAssay AID588511 (Johns Hopkins Ion Channel Center, 2011).
